# Read-outs that look alike come from different tables or passages of the source.
# Key:
# MAP3K15 = details: concentration: 1 μM,replicates: in singlicate; n = 1
# MAP3K1 = details: concentration: 1 μM,replicates: in singlicate; n = 1
# MAP3K2 = details: concentration: 1 μM,replicates: in singlicate; n = 1
# MAP3K3 = details: concentration: 1 μM,replicates: in singlicate; n = 1
# MAP3K4 = details: concentration: 1 μM,replicates: in singlicate; n = 1
# MAP4K2 = details: concentration: 1 μM,replicates: in singlicate; n = 1
# MAP4K3 = details: concentration: 1 μM,replicates: in singlicate; n = 1
# MAP4K4 = details: concentration: 1 μM,replicates: in singlicate; n = 1
# MAP4K5 = details: concentration: 1 μM,replicates: in singlicate; n = 1
# MAPKAPK2 = details: n = 1
# [1] = concentration: 1 μM,replicates: in singlicate
# 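Note: KINOMEscan kinase panel screen.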
SMILES,%Inh (MAP3K15) [%],%Inh (MAP3K1) [%],%Inh (MAP3K2) [%],%Inh (MAP3K3) [%],%Inh (MAP3K4) [%],%Inh (MAP4K2) [%],%Inh (MAP4K3) [%],%Inh (MAP4K4) [%],%Inh (MAP4K5) [%],%Inh (MAPKAPK2; [1]) [%],%Inh (MAPKAPK2; 1 µM) [%]
CN1CCN(CCNc2nc3cc(Oc4ccc(NC(=O)Nc5cc(C(F)(F)F)ccc5F)cc4)ccc3[nH]2)CC1.Cl.Cl [GW768504],0,0,0,0,0,0,0,1,6,4,
COC(=O)c1cccc(NC(=O)NC2CCN(c3ccnc(Nc4cc(OC)c(OC)c(OC)c4)n3)C2)c1 (centres unmarked) [GSK1379767],0,0,0,0,7,0,3,15,35,0,
CCN1CCN(CCCC(=O)Nc2n[nH]c3nc(-c4ccc(O)cc4)c(Br)cc23)CC1 [SB-731579],0,0,0,0,0,0,0,7,5,17,
CC(C)S(=O)(=O)N1CCN(Cc2ccc3c(c2)nc(NC(=O)c2ccsc2)n3C[C@H](O)c2ccccc2)CC1 [GW635815],0,8,47,53,53,84,0,45,2,0,
O=C(NCC1CC1)c1ccc(-c2cc(C(=O)NC3CC3)ccc2F)cc1 [GW810445],0,0,0,0,0,0,0,0,0,0,
O=C(Nc1ccccc1)c1cccc(Oc2ccc3nccn3n2)c1,0,10,0,0,20,2,0,0,0,0,
CCNCC(Cc1ccccc1)NC(=O)c1cc(Br)c(-c2ccnc3[nH]ccc23)s1.Cl.Cl (centres unmarked) [GSK1383280],0,12,33,0,0,27,4,37,0,0,
C[C@@H](Oc1cc(-n2cnc3cc(-c4ccncc4)ccc32)sc1C(N)=O)c1ccccc1Cl [GSK479719],18,91.9,10,1,13,24,65,13,85,0,
Cc1cccc(-c2nc(Nc3ccncc3)c3sccc3n2)n1 [GW869641],30,37,44,28,0,50,5,37,11,0,
COc1ccc(Nc2nccc(N3CCC(NC(=O)c4cccc(C#N)c4)C3)n2)cc1 (centres unmarked) [GSK1379730],0,1,0,0,40,0,0,16,10,0,
Cc1nnc(-c2ccc3occ(-c4ccc(S(C)=O)cc4)c3n2)o1 (centres unmarked),0,0,0,0,1,0,44,0,38,0,
Cc1ccc(C(=O)Nc2ccc(Oc3ccc4nc(NC(=O)C5CC5)cn4c3)c(F)c2)c(=O)n1-c1ccccc1,0,0,0,5,12,0,16,0,0,0,
Cc1ccc(Nc2ccnc(Nc3ccc4c(c3)CS(=O)(=O)C4)n2)cc1O.Cl [GW579362],0,27,88,73,29,22,0,52,33,0,
N#Cc1cccc(C(=O)NC2CCN(c3ccnc(Nc4ccc(F)cc4)n3)C2)c1 (centres unmarked) [GSK1379708],0,1,11,0,33,0,0,7,1,14,
CCn1c(-c2nonc2N)nc2cncc(CNC3CCNCC3)c21.Cl [SB-747651],3,6,13,0,14,0,0,0,0,19,
C[C@@H]1CNc2c(sc3ccc4nc(-c5ccncc5)ccc4c23)C(=O)N1,52,0,0,5,0,70,1,0,0,,97.1
CC(=O)Nc1nc2cnc(Nc3cc(NC(=O)c4cccc(CC(C)(C)C#N)c4)ccc3C)nc2s1,22,13,0,36,0,0,0,7,0,0,

# Source: PMC5540273 (PLoS ONE, 2017)
